# Test results reported in the supplement of paper PMC3334620.
# Over roughly 33,000 sequences, “E-score (-0.5 to 0.5)” has its median near -0.041; the highest 2% begin near 0.37. The sample holds the highest values, similar sequences and a random draw of the others, so the mix is not that of the screen.
# Target: T1, Ecm22 (UniProt Q05958)
# T1 sequence: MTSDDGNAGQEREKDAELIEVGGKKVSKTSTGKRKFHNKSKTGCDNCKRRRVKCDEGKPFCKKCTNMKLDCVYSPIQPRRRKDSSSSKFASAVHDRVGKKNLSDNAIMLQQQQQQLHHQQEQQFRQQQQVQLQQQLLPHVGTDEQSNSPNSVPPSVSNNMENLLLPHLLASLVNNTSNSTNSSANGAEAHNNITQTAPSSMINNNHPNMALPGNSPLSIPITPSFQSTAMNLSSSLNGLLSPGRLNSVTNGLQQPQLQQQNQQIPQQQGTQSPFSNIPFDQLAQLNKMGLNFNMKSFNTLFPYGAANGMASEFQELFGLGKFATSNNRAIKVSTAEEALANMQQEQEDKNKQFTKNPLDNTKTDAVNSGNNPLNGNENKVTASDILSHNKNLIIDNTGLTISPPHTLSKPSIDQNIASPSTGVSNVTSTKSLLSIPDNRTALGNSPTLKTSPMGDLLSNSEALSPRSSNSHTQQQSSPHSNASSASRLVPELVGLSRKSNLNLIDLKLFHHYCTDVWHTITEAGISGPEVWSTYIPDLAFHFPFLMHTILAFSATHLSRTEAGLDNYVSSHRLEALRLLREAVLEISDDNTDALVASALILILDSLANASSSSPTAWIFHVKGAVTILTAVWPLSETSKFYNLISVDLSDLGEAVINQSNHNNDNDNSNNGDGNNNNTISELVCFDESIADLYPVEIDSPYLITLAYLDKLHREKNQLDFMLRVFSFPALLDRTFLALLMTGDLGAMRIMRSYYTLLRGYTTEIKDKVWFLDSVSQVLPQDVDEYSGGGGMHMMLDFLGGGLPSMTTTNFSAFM
# Test: PBM E-score (8-mer binding enrichment) (E-score (-0.5 to 0.5)); higher = stronger / more preferred TF binding
# Conditions: protein concentration: 200 nM; construct: GST-full length
# Method in brief: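 Using PURExpress in vitro transcription/translation, GST-tagged yeast transcription factors were made in full-length or DNA-binding-domain form. These were applied at about 100-200 nM to double-stranded universal all-10-mer Agilent arrays, and bound protein was detected with fluorescent anti-GST. Scans were normalised with masliner before the Universal PBM Analysis Suite assigned E-scores to ungapped eight-base words pooled with their reverse complements.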
row,Sequence,PBM E-score
1,GGTATGAC,-0.125
2,TGTACGAA,0.48
3,ACAACCGA,0.26
4,CTTCGTCC,-0.243
5,ACGAGTAG,0.38
6,CACGTTCC,0.201
7,AGTCCGGC,-0.138
8,CGACTGAG,0.0682
9,CGATCTAG,0.00932
10,GTAAACTA,0.188
11,CCACGACA,-0.0411
12,GAATACGA,0.432
13,AACGAGCC,0.442
14,CAGATATC,-0.0887
15,ACGGTACG,0.436
16,CAGAACGG,0.075
17,ATTACGAA,0.349
18,CCAGAGAA,0.0432
19,AATAAACA,0.0258
20,GGTTACTA,-0.123
21,ATTCATAC,0.161
22,CGTAAAAA,0.404
23,ACGACCAA,0.371
24,CGATCTAA,0.0461
25,ATGGTACA,-0.122

row,Sequence,PBM E-score
1,ACGTTCAA,0.188
2,CGAACAAA,0.2
3,AGCCAATG,-0.141
4,GAACGAGA,0.464
5,CCGCGCGG,0.263
6,ACGACGAG,0.38
7,GCTCGTTA,0.373
8,CGGCAACC,-0.082
9,AACGAGCG,0.459
10,AGCGAGGG,0.249
11,CGTACAGA,0.382
12,ATGAGAGG,-0.151
13,CGATCGTA,0.437
14,CGCACCAC,0.0793
15,CGCATACA,0.111
16,CCTTGAAA,-0.0768
17,GCGTTCCC,0.104
18,CCGAACCA,-0.0831
19,CTTGTGGC,-0.239
20,GCGACGTA,0.265
21,CTGCGTTC,0.213
22,CATCGTCA,-0.0402
23,AACGACGA,0.444
24,ACGAGTTA,0.422
25,ACGAAACA,0.335

row,Sequence,PBM E-score
1,ACACGACA,0.233
2,CTTCGTTA,0.303
3,GGCTGAAC,-0.0835
4,GGAACGGA,0.435
5,ACGAGCAG,0.383
6,AGTGTTGA,-0.109
7,GTAACGAC,0.289
8,CGGTATAA,0.161
9,AAAGATTG,-0.286
10,GCTTCGGA,0.121
11,TCGTTCAA,0.448
12,AGTACCAG,-0.14
13,ACTGTACT,-0.12
14,CATAACAC,0.0539
15,CGGATACG,0.386
16,CGGCTCCC,-0.0756
17,ATCGAGGA,0.115
18,GGTGTGAC,-0.177
19,ACATACGC,0.221
20,TCTTACCA,0.061
21,AAAAACTG,-0.116
22,TCGGGTCA,0.241
23,CCATTTGC,-0.0821
24,CCCTTCCA,-0.32
25,CGTAATGC,0.162

row,Sequence,PBM E-score
1,CCGTTAAA,0.278
2,AACGAGAG,0.433
3,ATCGTAGA,0.272
4,AGAACGGA,0.0615
5,ACCCCCGG,-0.189
6,GCGTATTA,0.031
7,AACTCGTA,0.47
8,AAACGGCG,0.391
9,CACGATGG,0.0647
10,CCGTCTTA,-0.174
11,CTTTCTCA,0.00463
12,CGTTCCAA,0.365
13,GTGTCGTA,0.445
14,AAGCCGAG,0.0901
15,AGGTATAT,-0.117
16,CGAGCACA,0.225
17,GGAACGCA,0.23
18,GACGACCC,-0.108
19,GAGTCGCA,0.133
20,CCATATCC,-0.0494
21,GCTTCGCA,0.193
22,ACGCCAGG,0.0457
23,CGCAACGC,0.0974
24,CCGGAACC,-0.0325
25,CTCAGCTC,-0.0614

row,Sequence,PBM E-score
1,ATGTATAC,0.179
2,AGTATACT,0.102
3,GTCCTGGA,-0.225
4,ACTCGTTC,0.466
5,CGTGCGTA,0.233
6,CAAGCAAC,0.00354
7,AGGCTGGG,-0.263
8,CGATACAA,0.148
9,ATAAACGA,0.484
10,CAAACGGA,0.202
11,AGTCTTTG,-0.0796
12,CTTCTGGC,-0.199
13,CCGCTACG,0.339
14,GACGACTA,-0.121
15,AGAGGGAC,-0.0884
16,GGTCGTTA,0.339
17,CGATGGAA,0.0222
18,AGGGACAC,-0.0536
19,AACGGCGA,0.381
20,CGTCGTTA,0.374
21,AGTCGTTC,0.425
22,GGAACGAC,0.491
23,AGTGGAGA,-0.128
24,GCCGGCGA,-0.117
25,GCAGCCGC,-0.0784

row,Sequence,PBM E-score
1,GGAGTTGA,0.0109
2,AAACGGAC,0.307
3,AAGCTGGG,-0.271
4,GGAACGCC,0.051
5,CAACGACC,0.278
6,TCGAGCCA,-0.126
7,ACACGGGC,-0.0743
8,AGGTCGTC,0.106
9,ATCCTTTA,-0.159
10,AGAACGTG,-0.0515
11,ACCGTTCC,0.434
12,CCCGTACG,0.402
13,GGTTCGGA,-0.1
14,CACCGTAA,0.277
15,GTAGCAGA,0.0392
16,CCGTAGCA,0.165
17,CGTAAATA,0.377
18,ACTTACGC,-0.137
19,CGCACGTC,0.00508
20,ACCGAAGT,0.207
21,CTGTACGC,0.314
22,CTCGTAAC,0.428
23,GGATGGTA,-0.0324
24,CGTATGTC,0.342
25,ACTCGTAC,0.484

row,Sequence,PBM E-score
1,GGAAACAA,0.0422
2,AACGGAGA,0.18
3,ACTCGGCT,0.112
4,AATCGACC,-0.0105
5,ATCCTGCC,-0.0749
6,GTTGCTCA,0.108
7,CATATACA,0.0321
8,CCGGTACG,0.448
9,CGGCCTCC,-0.0189
10,ACGCTCGG,0.21
11,ATTACTTC,-0.0783
12,ACCGACCG,0.278
13,ACGGATAA,0.159
14,AACGAAGC,0.437
15,CATCAATG,-0.153
16,CGTGTGCA,-0.0516
17,AGCCTGCG,-0.17
18,TTCTTAAA,-0.107
19,CGCGGCTA,0.0813
20,CAAGCTTC,0.0567
21,AGGGGAAA,-0.223
22,CGTACGAA,0.448
